# This is part of a sample that, as a whole, favours compounds with a hit. Of some 83,000 tested, about 20% had one in any assay.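 96-well plates, one dose, 48 hours. Percent growth reported; active if below 10.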 The source made the active and inactive calls.
# Tested on: MDA-MB-468 breast
# Assay: NCI-60 one-dose screen, 48 h (100 = growth as untreated, 0 = no growth, -100 = all killed)
# Settings: 10 µM unless noted
row,Structure (SMILES),growth
1,O=C1/C(=C/c2ccc(Br)cc2)COc2ccc(O)cc21,89% (inactive)
2,C=C1CCC2C3(C)COC(C)(C)OC3CCC2(C)C1C/C=C1/C(=O)OCC1Oc1ccccc1OC (stereo not given),60.6% (inactive)
3,Cn1cc(-c2csc(-c3cn(CCN)c4ccc(Br)cc34)n2)c2cccnc21,28.6% (inactive)
4,O=C(Nc1cc(Cl)cc2c1-c1ccc(Cl)cc1C2O)C(Cl)Cl (stereo not given),-3.77% (active)
5,CN1CCN(CCOc2cc(OC3CCOCC3)c3c(Nc4c(Cl)ccc5c4OCO5)ncnc3c2)CC1,25.8% (inactive)
6,CC(=S)Nc1ccccc1,103% (inactive)
7,COc1ccc(/C=N/Nc2nc(Nc3ccccc3)nc(Nc3ccc(S(N)(=O)=O)cc3)n2)cc1,76.3% (inactive)
8,CCCCN(CCCC)CCCN=c1nc2c(c(N)n1-c1ccccc1)c(=S)n(-c1ccccc1)c(=S)n2-c1ccccc1,-89.9% (active)
9,COCCn1cc(-c2csc(-c3c[nH]c4ccc(Br)cc34)n2)c2cccnc21,0.403% (active)
10,NS(=O)(=O)N(c1cc(C(F)(F)F)cc(C(F)(F)F)c1)C1CCN(Cc2ccc(C(F)(F)F)cc2)CC1,-42.5% (active)
11,COc1ccc(-c2nc(SCC(=O)c3ccc(Br)cc3)[nH]c(=O)c2C#N)cc1,100% (inactive)
12,Nc1ccccc1NC(=O)c1ccc(NC(=O)C/C=C/c2cccnc2)cc1,-7.27% (active)
13,COC(=O)[C@H](C)NC(=O)[C@@H](OC)[C@@H]1Cc2cc3cc(OC4CC(OC5CC(O)C(O)C(C)O5)C(O)C(C)O4)c(C)c(O)c3c(O)c2C(=O)[C@H]1OC1CC(OC2CC(OC3CC(C)(O)C(O)C(C)O3)C(O)C(C)O2)C(O)C(C)O1 (stereo not given in full),-36.2% (active)
14,CCOc1ccc([C@H]2C(C(=O)c3ccc(Cl)cc3)C3(N[C@@H]2c2ccccc2)C(=O)Nc2ccc(Br)cc23)cc1 (stereo not given in full),-17.1% (active)
15,COc1cc(-c2c(C#N)c(N)n3c(nc4ccccc43)c2C#N)cc(Br)c1OC,36.5% (inactive)
16,COC(=O)Nc1nc2ccc(C(=O)c3ccccc3)cc2[nH]1,-13.7% (active)
17,Cn1c(SCC(=O)Nc2ccc(-c3nc4ccc([N+](=O)[O-])cc4[nH]3)cc2)nc2ccccc2c1=O,56.5% (inactive)
18,C(=C1c2ccccc2-c2ccccc21)c1ccncc1,0.207% (active)

row,Structure (SMILES),growth
1,O=C1C2CC=CCC2C(=O)N1CNc1ccc(Cl)cc1 (stereo not given),91% (inactive)
2,CC(O)c1cnc(/C=C2\SC(=S)N(Cc3ccccc3)C2=O)s1 (stereo not given),13.8% (inactive)
3,N#Cc1c(-c2cccs2)cc(-c2cnccn2)nc1SCC(=O)N/N=C/c1ccccc1,9.18% (active)
4,Cc1c(C(=O)N[C@@H](Cc2ccccc2)C(=O)C(=O)NCc2ccc(F)cc2)[nH]c2ccccc2c1=O,94.5% (inactive)
5,COc1ccc(C2CC(c3cccc(Nc4nc(Cl)nc5cc(OC)c(OC)cc45)c3)=Nc3c(N)nc(N)nc3N2)cc1 (stereo not given),92.3% (inactive)
6,NC(=O)c1ccc(C2C3=C(CCCC3=O)OC3=C2C(=O)c2ccccc2C3=O)cc1 (stereo not given),-30.6% (active)
7,Cc1nc(S(=O)(=O)c2ccccc2)c(S(=O)(=O)Cc2ccc([N+](=O)[O-])cc2)o1,78.1% (inactive)
8,CCN(CC)CCOc1ccc(/C(=C(\C)Cc2ccc(OC)cc2)c2ccc(O)cc2)cc1,-18.7% (active)
9,c1ccc(C(c2nc3ncncc3[nH]2)N2CSc3nc4ncncc4n3C2)cc1 (stereo not given),7.36% (active)
10,CCCCCCCCCCCC[N+]1(CCCCCCCCCCCC)CCCC(C)C1 (stereo not given),-89.7% (active)
11,Oc1ccc(N=Nc2ccccn2)c(O)c1,-2.78% (active)
12,COc1cc(-c2nc3sccn3c2-c2ccnc(NCCNS(=O)(=O)c3ccc(Cl)cc3)n2)ccc1F,29.7% (inactive)
13,CN[C@@H](CCCNC(N)=NC/C=C(/C)CCC=C(C)C)C(=O)N(C)[C@@H](CCCNC(N)=NCC=C(C)C)C(=O)N[C@H](C)[C@H](OS(=O)(=O)O)c1ccc(OS(=O)(=O)O)c(COS(=O)(=O)O)c1,97.3% (inactive)
14,CCCCC(O)c1ccccc1 (stereo not given),98.6% (inactive)
15,O=S(=O)(Nc1ccc(Cl)c(Cl)c1)c1ccc(-c2cnc(C3CC3)o2)cc1,7.72% (active)
16,N#Cc1cncc(-c2ccc3ncnc(Nc4cccc(Cl)c4)c3c2)c1,9.34% (active)
17,C=C1C(=O)O[C@H]2[C@H]1CC/C(COC(=O)NCc1ccc(Cn3c(=O)sn(CCCCl)c3=O)cc1)=C\CC[C@@]1(C)O[C@@H]21,-52% (active)

# Reference: PubChem BioAssay (NCI)
